Measured values taken from the supplement of paper PMC10849652.
Targets with a hit are over-represented here; the source holds about 7,900 in all. About 0.6% of all pairs of compound and target were hits.

Compound: c1cn2cc(-c3ccc4cn[nH]c4c3)nc(Nc3ccc(N4CCOCC4)cc3)c2n1 [entospletinib]
Experiment: log2 fold change, soluble protein after heating vs DMSO (PISA); higher = thermal stabilisation; K562 cells, 10 uM, 30 min; active = over 0.2 and 3.5 SD of the protein, either way, in both replicates (recomputed)
Procedure, shortened: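 K562 cells at 2×10^6 cells/mL were treated with 10 μM compound for 30 min. Aliquots were heated for 3 min across 48°C-58°C, pooled, and extracted in PBS with 0.5% NP-40 at 4°C; soluble protein was the supernatant after 21,000xg for 90 min. Soluble protein was quantified by TMTpro 16plex LC-MS/MS with channel sums equalised, and reported as log2 fold change in thermal stability against DMSO controls, with values from duplicates.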

Sequence of UniProt Q8WYH8 (Q8WYH8 whole entry, looked up): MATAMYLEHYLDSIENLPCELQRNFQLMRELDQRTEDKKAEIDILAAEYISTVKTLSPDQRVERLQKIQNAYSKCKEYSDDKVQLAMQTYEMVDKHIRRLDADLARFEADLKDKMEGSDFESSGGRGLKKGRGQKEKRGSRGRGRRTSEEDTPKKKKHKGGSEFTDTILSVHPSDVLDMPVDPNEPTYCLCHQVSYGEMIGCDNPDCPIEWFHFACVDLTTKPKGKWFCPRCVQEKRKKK
Sequence of UniProt Q07666 (Q07666 whole entry, looked up): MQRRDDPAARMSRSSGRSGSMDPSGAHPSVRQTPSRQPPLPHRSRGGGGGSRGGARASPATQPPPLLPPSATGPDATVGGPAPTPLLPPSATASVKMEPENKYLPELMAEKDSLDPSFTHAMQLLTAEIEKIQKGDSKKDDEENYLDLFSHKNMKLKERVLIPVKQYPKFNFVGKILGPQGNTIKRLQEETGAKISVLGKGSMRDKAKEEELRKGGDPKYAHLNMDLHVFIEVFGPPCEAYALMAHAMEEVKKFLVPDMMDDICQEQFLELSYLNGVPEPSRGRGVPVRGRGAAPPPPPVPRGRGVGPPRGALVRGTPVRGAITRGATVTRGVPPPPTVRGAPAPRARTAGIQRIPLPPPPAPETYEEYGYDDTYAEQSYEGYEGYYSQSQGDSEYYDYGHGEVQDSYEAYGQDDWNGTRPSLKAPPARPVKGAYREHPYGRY
Sequence of UniProt O95568 (O95568 whole entry, looked up): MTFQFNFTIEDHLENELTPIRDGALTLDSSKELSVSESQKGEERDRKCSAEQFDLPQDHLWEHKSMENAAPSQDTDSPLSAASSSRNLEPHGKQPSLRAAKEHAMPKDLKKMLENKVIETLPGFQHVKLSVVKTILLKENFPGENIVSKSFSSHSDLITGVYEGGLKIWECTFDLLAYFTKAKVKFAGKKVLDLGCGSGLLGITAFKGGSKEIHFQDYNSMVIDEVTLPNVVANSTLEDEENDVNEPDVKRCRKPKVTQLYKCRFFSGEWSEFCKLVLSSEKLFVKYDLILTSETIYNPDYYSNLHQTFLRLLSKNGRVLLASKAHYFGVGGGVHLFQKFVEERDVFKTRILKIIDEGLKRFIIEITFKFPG
Sequence of UniProt Q9H1B7 (Q9H1B7 whole entry, looked up): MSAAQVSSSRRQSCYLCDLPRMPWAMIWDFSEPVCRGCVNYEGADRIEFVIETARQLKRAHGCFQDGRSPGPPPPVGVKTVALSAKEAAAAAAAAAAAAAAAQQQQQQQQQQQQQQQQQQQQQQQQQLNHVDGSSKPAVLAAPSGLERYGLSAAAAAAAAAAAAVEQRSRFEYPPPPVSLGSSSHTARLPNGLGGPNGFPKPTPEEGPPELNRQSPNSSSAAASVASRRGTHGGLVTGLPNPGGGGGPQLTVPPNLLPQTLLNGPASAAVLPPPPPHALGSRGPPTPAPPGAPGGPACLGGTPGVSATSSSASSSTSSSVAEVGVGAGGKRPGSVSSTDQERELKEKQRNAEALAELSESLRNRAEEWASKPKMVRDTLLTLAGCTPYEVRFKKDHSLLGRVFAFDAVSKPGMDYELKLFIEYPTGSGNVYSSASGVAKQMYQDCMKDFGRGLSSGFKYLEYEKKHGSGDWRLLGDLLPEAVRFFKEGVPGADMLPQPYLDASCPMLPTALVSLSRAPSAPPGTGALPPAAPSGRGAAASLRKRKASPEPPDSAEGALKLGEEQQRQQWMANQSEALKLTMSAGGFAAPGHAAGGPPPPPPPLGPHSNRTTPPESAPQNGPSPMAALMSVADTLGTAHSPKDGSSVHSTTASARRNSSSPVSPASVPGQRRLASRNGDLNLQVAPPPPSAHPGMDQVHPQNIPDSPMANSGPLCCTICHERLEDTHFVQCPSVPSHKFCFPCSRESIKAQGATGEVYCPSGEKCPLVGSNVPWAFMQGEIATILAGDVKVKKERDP
Sequence of UniProt Q86VI4 (Q86VI4 whole entry, looked up): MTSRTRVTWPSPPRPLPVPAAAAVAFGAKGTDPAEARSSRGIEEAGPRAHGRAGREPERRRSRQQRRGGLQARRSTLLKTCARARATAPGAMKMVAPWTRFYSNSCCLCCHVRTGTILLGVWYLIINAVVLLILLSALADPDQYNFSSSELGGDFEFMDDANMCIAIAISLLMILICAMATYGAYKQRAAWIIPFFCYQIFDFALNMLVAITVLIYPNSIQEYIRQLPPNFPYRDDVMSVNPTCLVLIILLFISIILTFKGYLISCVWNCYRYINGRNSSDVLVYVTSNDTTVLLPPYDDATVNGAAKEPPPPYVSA
Sequence of UniProt Q14653 (Q14653 whole entry, looked up): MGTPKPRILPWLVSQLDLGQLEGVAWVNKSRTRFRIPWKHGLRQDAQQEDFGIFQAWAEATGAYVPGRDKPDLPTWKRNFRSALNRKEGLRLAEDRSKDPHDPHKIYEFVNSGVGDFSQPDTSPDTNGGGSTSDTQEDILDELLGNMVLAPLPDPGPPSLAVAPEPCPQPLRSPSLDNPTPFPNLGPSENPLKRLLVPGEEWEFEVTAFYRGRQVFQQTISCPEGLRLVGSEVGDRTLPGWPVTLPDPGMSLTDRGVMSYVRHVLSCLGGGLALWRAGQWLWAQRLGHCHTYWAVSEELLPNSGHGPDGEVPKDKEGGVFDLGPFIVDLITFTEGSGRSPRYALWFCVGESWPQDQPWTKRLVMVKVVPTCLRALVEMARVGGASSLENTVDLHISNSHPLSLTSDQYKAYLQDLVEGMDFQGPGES
Sequence of UniProt Q9Y2X0 (Q9Y2X0 whole entry, looked up): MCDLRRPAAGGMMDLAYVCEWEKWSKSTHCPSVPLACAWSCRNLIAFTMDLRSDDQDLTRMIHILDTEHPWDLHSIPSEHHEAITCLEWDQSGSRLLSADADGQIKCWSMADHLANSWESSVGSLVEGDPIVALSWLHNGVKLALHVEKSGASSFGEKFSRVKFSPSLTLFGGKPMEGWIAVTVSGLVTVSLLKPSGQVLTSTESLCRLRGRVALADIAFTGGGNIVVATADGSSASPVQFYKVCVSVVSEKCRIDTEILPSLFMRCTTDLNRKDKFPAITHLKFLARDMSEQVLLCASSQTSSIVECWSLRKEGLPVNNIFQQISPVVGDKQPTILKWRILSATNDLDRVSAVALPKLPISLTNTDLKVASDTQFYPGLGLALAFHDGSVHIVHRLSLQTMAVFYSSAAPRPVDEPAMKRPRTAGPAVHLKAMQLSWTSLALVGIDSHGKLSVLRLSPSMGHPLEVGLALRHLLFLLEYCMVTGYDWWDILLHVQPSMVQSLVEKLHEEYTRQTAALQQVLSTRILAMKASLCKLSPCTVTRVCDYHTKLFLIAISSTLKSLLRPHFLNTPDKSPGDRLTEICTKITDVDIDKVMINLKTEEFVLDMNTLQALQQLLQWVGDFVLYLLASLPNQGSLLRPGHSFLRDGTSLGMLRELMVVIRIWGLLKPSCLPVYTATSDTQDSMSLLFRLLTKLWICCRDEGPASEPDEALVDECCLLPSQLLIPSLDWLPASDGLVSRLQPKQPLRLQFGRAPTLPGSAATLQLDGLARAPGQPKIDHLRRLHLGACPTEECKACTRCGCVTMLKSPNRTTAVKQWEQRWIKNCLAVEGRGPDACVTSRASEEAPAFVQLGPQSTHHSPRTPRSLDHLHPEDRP
Sequence of UniProt P13473 (P13473 whole entry, looked up): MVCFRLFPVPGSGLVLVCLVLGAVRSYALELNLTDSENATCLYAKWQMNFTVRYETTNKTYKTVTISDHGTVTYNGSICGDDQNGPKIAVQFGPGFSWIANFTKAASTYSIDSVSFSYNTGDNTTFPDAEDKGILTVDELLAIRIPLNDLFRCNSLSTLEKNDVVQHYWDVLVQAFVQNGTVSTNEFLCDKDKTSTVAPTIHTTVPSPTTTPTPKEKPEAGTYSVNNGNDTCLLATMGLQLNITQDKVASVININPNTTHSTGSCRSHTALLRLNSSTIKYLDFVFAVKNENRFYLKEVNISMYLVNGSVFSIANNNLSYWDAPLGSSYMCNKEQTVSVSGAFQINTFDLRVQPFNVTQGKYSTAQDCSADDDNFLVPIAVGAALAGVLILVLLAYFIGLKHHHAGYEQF
Sequence of UniProt Q13418 (Q13418 whole entry, looked up): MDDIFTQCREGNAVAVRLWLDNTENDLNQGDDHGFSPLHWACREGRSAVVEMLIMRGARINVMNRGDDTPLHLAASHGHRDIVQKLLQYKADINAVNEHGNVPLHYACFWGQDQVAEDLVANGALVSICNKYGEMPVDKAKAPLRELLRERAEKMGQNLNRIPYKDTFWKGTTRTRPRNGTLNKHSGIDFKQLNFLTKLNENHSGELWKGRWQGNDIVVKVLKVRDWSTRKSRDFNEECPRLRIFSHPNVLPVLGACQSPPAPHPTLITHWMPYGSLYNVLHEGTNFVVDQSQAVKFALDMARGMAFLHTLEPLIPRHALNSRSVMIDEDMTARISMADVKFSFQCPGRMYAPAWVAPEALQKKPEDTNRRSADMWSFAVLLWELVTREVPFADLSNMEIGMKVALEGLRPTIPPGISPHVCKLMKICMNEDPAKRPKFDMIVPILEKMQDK
Sequence of UniProt Q03252 (Q03252 whole entry, looked up): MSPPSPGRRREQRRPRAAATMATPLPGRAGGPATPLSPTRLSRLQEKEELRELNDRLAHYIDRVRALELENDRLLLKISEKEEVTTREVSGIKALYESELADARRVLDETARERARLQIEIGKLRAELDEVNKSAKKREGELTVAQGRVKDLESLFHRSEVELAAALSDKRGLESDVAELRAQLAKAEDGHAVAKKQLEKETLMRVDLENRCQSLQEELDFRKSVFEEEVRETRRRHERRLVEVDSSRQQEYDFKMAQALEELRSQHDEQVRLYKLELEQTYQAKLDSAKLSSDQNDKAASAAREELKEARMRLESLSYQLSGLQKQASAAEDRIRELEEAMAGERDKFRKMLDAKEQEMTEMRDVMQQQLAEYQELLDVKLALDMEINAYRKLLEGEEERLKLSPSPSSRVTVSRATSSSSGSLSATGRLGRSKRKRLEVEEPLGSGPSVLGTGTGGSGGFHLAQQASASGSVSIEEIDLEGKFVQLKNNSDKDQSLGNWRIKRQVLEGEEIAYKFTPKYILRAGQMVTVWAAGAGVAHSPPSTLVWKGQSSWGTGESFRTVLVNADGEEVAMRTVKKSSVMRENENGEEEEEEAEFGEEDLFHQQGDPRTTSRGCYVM

**Q.** ING5 (UniProt Q8WYH8) was tested. Which log2 fold change did it give?
**A.** -0.058 (inactive)

**Q.** With KRAS isoform 2 (UniProt P01116) as the target, how does the log2 fold change read?
**A.** -0.053 (inactive)

**Q.** How did the log2 fold change turn out when IWS1 (UniProt Q96ST2) was run?
**A.** 0.159 (inactive)

**Q.** With KSR1 (UniProt Q8IVT5) as the target, how does the log2 fold change read?
**A.** 0.038 (inactive)

**Q.** How did the log2 fold change turn out when IP6K1 (UniProt Q92551) was run?
**A.** -0.029 (inactive)

**Q.** How did the log2 fold change turn out when LMNB2 (UniProt Q03252) was run?
**A.** -0.082 (inactive)

**Q.** With KIF3A (UniProt Q9Y496) as the target, how does the log2 fold change read?
**A.** 0.491 (active)

**Q.** With ILVBL (UniProt A1L0T0) as the target, how does the log2 fold change read?
**A.** -0.028 (inactive)

**Q.** How did the log2 fold change turn out when MAPKAPK3 (UniProt Q16644) was run?
**A.** 0.001 (inactive)

**Q.** Which log2 fold change does the source give for MAGI1 (UniProt Q96QZ7) here?
**A.** 0 (inactive)

**Q.** IRF3 (UniProt Q14653) was tested. Which log2 fold change did it give?
**A.** -0.022 (inactive)

**Q.** For MEAK7 (UniProt Q6P9B6), which log2 fold change is on record?
**A.** -0.06 (inactive)

**Q.** For KIF13A (UniProt Q9H1H9), which log2 fold change is on record?
**A.** 0.066 (inactive)

**Q.** How did the log2 fold change turn out when KHDRBS1 (UniProt Q07666) was run?
**A.** 0.189 (inactive)

**Q.** With IPO9 (UniProt Q96P70) as the target, how does the log2 fold change read?
**A.** 0.037 (inactive)

**Q.** IPO13 (UniProt O94829) was tested. Which log2 fold change did it give?
**A.** 0.106 (inactive)

**Q.** MFSD5 isoform 2 (UniProt Q6N075) was tested. Which log2 fold change did it give?
**A.** -0.005 (inactive)

**Q.** IPO11 isoform 2 (UniProt Q9UI26) was tested. Which log2 fold change did it give?
**A.** 0.022 (inactive)

**Q.** Which log2 fold change does the source give for LAMP2 isoform 2 (UniProt P13473) here?
**A.** 0.033 (inactive)

**Q.** With KMT2C isoform 3 (UniProt Q8NEZ4) as the target, how does the log2 fold change read?
**A.** 0.052 (inactive)

**Q.** How did the log2 fold change turn out when KEL (UniProt P23276) was run?
**A.** -0.023 (inactive)

**Q.** Which log2 fold change does the source give for MED16 (UniProt Q9Y2X0) here?
**A.** 0.014 (inactive)

**Q.** LRFN1 (UniProt Q9P244) was tested. Which log2 fold change did it give?
**A.** -0.031 (inactive)

**Q.** How did the log2 fold change turn out when MIEN1 (UniProt Q9BRT3) was run?
**A.** -0.01 (inactive)

**Q.** MAGEA8 (UniProt P43361) was tested. Which log2 fold change did it give?
**A.** 0.125 (inactive)

**Q.** Which log2 fold change does the source give for IRF2BPL (UniProt Q9H1B7) here?
**A.** 0.001 (inactive)

**Q.** How did the log2 fold change turn out when MAP4 (UniProt P27816) was run?
**A.** -0.017 (inactive)

**Q.** Which log2 fold change does the source give for KPNA4 (UniProt O00629) here?
**A.** -0.058 (inactive)

**Q.** How did the log2 fold change turn out when ILK (UniProt Q13418) was run?
**A.** 0.074 (inactive)

**Q.** For MFSD11 (UniProt O43934), which log2 fold change is on record?
**A.** 0.109 (inactive)

**Q.** LAPTM4B (UniProt Q86VI4) was tested. Which log2 fold change did it give?
**A.** 0.049 (inactive)

**Q.** How did the log2 fold change turn out when MARCHF3 (UniProt Q86UD3) was run?
**A.** 0.058 (inactive)

**Q.** For KEAP1 (UniProt Q14145), which log2 fold change is on record?
**A.** 0.101 (inactive)

**Q.** With METTL18 (UniProt O95568) as the target, how does the log2 fold change read?
**A.** 0.072 (inactive)
